The list is not random: actives were taken first. Their share in the collection is about 7.5%.
TSHR antagonist = human thyrotropin receptor antagonism. P16473. AID 504810. activity change, negative = inhibition, % at 11.5 µM. 0.2% of 330,000 active. TSHR-expressing cells, TSH-stimulated cAMP HTRF, 2 h; stronger effect = lower value;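 active means activity change below a set negative limit, meaning inhibition stronger than a set level, cut at about -70% in these data; inconclusive means activity change between two set negative limits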
Target sequence (P16473 whole entry, looked up): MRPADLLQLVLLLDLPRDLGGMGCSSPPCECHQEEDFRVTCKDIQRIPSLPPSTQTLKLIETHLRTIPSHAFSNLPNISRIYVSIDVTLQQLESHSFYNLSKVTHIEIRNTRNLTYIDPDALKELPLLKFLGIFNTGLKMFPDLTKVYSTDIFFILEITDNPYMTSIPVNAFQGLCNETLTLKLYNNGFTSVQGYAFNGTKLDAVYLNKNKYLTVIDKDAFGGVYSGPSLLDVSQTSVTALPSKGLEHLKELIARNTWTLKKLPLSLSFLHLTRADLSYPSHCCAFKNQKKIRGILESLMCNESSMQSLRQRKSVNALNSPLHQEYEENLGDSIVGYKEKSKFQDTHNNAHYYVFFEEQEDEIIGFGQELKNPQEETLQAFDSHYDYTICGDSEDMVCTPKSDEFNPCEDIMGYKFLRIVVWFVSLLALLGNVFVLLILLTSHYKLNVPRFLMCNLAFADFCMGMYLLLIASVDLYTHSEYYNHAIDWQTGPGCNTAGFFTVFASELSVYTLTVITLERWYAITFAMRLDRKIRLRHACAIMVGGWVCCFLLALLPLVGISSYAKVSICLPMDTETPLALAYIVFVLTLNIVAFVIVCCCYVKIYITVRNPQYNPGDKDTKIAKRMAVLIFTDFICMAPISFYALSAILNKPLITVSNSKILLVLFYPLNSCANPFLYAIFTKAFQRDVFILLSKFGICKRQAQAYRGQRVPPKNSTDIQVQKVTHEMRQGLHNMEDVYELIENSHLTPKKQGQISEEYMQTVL
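Cell-based HTRF cAMP assay; TSHR cells + compound, TSH EC80 (4nM final), 2 h, 37 deg C. Lysis with anti-cAMP cryptate and cAMP-d2, 30 min RT, read 665/620 nm.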
RORg inh = ROR gamma (mouse) transcription inhibition. AID 2551. 5.4% of 310,000 active. P51450. Drosophila S2 Gal4-RORgamma UAS-luciferase reporter, 20 h. Potency, µM (series often up to 53.6 µM), for the others: at the top dose activity change, negative = inhibition, actives largely listed as inhibitors; further: potency means the concentration at half of the fitted maximal effect; nearly all actives have a fitted effect of over 60% in size
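Drosophila Schneider cells stably carrying a metallothionein-driven Gal4 DBD–ROR gamma fusion and a UAS-Photinus luciferase reporter were exposed to compound for 1 hr, then induced with copper sulfate (700 uM final) for 20 hr at ambient temperature before luminescence reading.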
B2AR arrestin = recruits beta-arrestin to the human beta2-adrenergic receptor | AID 492947 | Potency, µM (highest dose often 46.1 µM), for the others: top-dose activation, hits mostly activators | beta-arrestin recruitment to beta2AR, cell-based reporter | 0.02% of 330,000 active | P07550;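 further: potency means the concentration at half of the fitted maximal effect; 0% = DMSO controls and full agonism = EC100 isoproterenol or metaproterenol; nearly all actives have a fitted effect of over 65% in size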
Gal4-VP16 FLuc = counter-screen for ROR gamma inhibitors: Gal4-VP16 reporter; Drosophila S2 Gal4-VP16 UAS-luciferase, luminescence, 20 h; Potency, µM (doses to about 53.6 µM), for inactives: at the top dose activity, negative = inhibition, most hits filed as inhibitors; 3.5% of 310,000 active;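 further: Gal4-VP16 expression switched on by copper sulfate through the metallothionein promoter; potency means the concentration at half of the fitted maximal effect; nearly all actives have a fitted effect of over 50% in size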
ELG1 repair inh = inhibitors of ELG1-dependent DNA repair in HEK293T cells; 2.3% of 330,000 active; Potency, µM (series often up to 46.1 µM), for inactives: at the highest dose activity change, negative = inhibition, actives largely listed as inhibitors; HEK293T ELG1-luciferase reporter, luminescence, 16 h; DNA damage induced by 5-fluorouridine; further: potency means the concentration at half of the fitted maximal effect; nearly all actives have a fitted effect of over 55% in size
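In this reporter screen, reduction of luminescence relative to DMSO vehicle indicated activity. Compounds and 5-fluorouridine were added together to 2,000 cells per well, incubated for 16 hr at 37 °C, then developed with ONE-Glo.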
* marks the source's active call; other numbers are inactive results; u = inconclusive; x = no result shown; ! = not active in a repeat; [ ] = dose if it differs, or a comment. Unless noted, the call rests on the fitted dose curve; in most records, active means well fitted curve in the direction sought with a large enough effect; inconclusive means small, poorly fitted or top-dose-only effect, or another doubt; inactive means no such curve, though single readings can be large; an effect the other way counts as inactive or inconclusive. Unless noted, on the % scale 0 is the no-effect control and ±100 the full control effect.

SMILES	TSHR antagonist	RORg inh	B2AR arrestin	Gal4-VP16 FLuc	ELG1 repair inh
N#Cc1cccc(NC(=O)N2CCCC3(CCN(C(=O)c4ccco4)CC3)C2)c1	x	-3%	x	17%	x
COc1cc(/C=N/N=C/c2c[nH]c(=O)c(C#N)c2Nc2ccccc2)ccc1O	17	12%	-1%	-1%	-2%
Cc1ccc(NCc2nnc(SCC(=O)O)n2Cc2ccccc2)cc1Cl	-1	-2%	0%	-11%	14%
COC(=O)C(NS(N)(=O)=O)C(C)C (stereo not given)	x	-15%	x	5%	x
CCCOCCc1nnc(N)s1	2	0%	0%	-5%	0%
N/C(COc1ccc(F)cc1)=N\NC(=O)c1cccnc1Oc1ccccc1	-2	2.5µM*	-1%	4.5µM*	-2%
COc1ccc(-n2c(CNC(=O)COc3ccc(Cl)cc3Cl)n[nH]c2=S)cc1	2	10µM*	0%	-4%	17%
Cc1ccc(-c2n[nH]c(=S)n2/N=C/c2cccn2C)cc1	-8	3.2µM*	0%	11µM*	21%
COc1ccc(N2CC(NS(=O)(=O)c3ccc(F)cc3)CC2=O)cc1 (stereo not given)	-5	x	0%	x	-6%
CCOC(=O)CNC(=O)c1ccc(C)cc1	-3	43%	0%	-3%	9%
O=[N+]([O-])c1cc(/C=N\Nc2ccccn2)ccc1Cl	6	-33%	0%	u	10%
CCN(CCCNC(=O)CNC(=O)c1nn(-c2ccc(OC)c(OC)c2)c(=O)c2ccccc12)c1ccccc1	1	10%	0%	-6%	10µM*
Cc1ccc(Cn2c(=N)n(CC(=O)c3ccc([N+](=O)[O-])cc3)c3ccccc32)cc1	-10	u	0%	-16%	-15%
O=c1c(-c2ccc(F)cc2)nc2cnc(N3CCOCC3)nc2n1C[C@H]1CCCO1	x	3%	x	-4%	x
Cc1c(/C=N/NC(N)=O)c2ccccn2c1C(=O)c1ccc(F)cc1	-7	2%	-2%	-13%	-19%
CC(C)(C)OC(=O)C(Cc1ccc(OC(C)(C)C)cc1)NC(=O)CNC(=O)OCc1ccccc1 (stereo not given)	-6	u	-1%	u	8.2µM*
N#Cc1c(-c2ccc(Br)cc2)cc(-c2cccnc2)nc1N	27	-8%	-1%	-11%	0%
O=C(O)c1cc(N=Nc2ccc(-c3ccc(N=Nc4ccc(O)c(C(=O)O)c4)cc3)cc2)ccc1O	x	7%	x	-7%	x
CC(C)(C)OC(=O)C1=NOC2(C=CC(=O)C=C2)C1	x	u	x	13µM*!	x
Cc1cc2ccccn2c1C(=S)NC(=O)c1ccccc1	-10	3.2µM*	0%	3.5µM*	17%
COc1cc(OC)cc(C(=O)NNC(=O)c2ccccn2)c1	-8	4.5µM*	0%	5.6µM*	u
Cc1ccc(N2CCN(c3ccc(NCc4nc5ccccc5n4C)cc3)CC2)cc1	5	11µM*	-1%	-3%	-1%
COc1ccc(-n2c(-c3ccc(Br)cc3)c[n+]3c2CCc2ccccc2-3)cc1	-16	-69%	5%	6.3µM*	u
CCCn1c(CCC(=O)Nc2ccccc2Cc2ccccc2)nc2cc(S(=O)(=O)N3CCOCC3)ccc21	-2	35%	0%	-1%	12µM*
O=C(CN1C(=O)c2ccc(Br)cc2C1=O)NCC1CCCO1 (stereo not given)	41	22%	0%	-5%	u
SMILES	TSHR antagonist	RORg inh	B2AR arrestin	Gal4-VP16 FLuc	ELG1 repair inh
Cc1cc(C(=O)NNC(=S)NCc2ccccc2)cs1	1	-23%	0%	-4%	6%
CCc1c(C(=O)NNC(=S)NCC(C)C)csc1C	x	1.8µM*	x	18µM*	x
Cc1ccc(C(=O)NC2CCCc3c2cnn3-c2ccc(F)cc2F)cn1 (stereo not given)	-32	u	-1%	2.8µM*	-3%
COC(=O)CCC(=O)Nc1ccc(Cl)c(Cl)c1	7	25%	1%	6%	14%
CCN(CC(=O)NC(c1ccccc1)c1ccccc1)Cc1nc2ccccc2c(=O)[nH]1	4	2.5µM*	0%	11µM*	-4%
CCOc1ccccc1N1CCN(C(=O)c2cc(-c3cc(OC)ccc3OC)nc3ccccc23)CC1	-22	0%	6%	3%	6.5µM*
